Measurements reported in PubChem BioAssay AID602393 (Broad Institute, 2012).
The campaign covered roughly 350,000 compounds. About 7,000 (2%) were called active. This excerpt belongs to a sample that is enriched for actives. Unmarked numbers belong to inactive results. Rule as the data show it: active = activation above about 40%; inconclusive = no clear call, values can overlap the other calls; inactive = below that.

Assay: raisers of Bmi1 knock-in reporter signal – mouse ES cells, Bmi1 luciferase knock-in, single point, esBAF inhibitor project, primary screen (AID 602393);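 also: 0% = median of the plate's neutral control wells and 100% = double that signal; a rise in the Bmi1 reporter signal indicates esBAF inhibition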
Conditions: 24 h, at 12.5 µM, active compounds read high, 100% = twice the neutral-well signal

SMILES | reporter increase
N#CC(=C1SC=CS1)c1nc(-c2ccccc2)cs1 | 56.6% (active)
O=C(C[C@@H]1CC[C@H](NC(=O)Nc2cc(F)ccc2F)[C@H](CO)O1)NCc1ccncn1 | 4.9%
O=C(O)C[C@H]1C[C@@H]2c3cc(NC(=O)Nc4ccc(C(F)(F)F)cc4)ccc3O[C@@H]2[C@@H](CO)O1 | 2.29%
COc1ccc2cc(C(=O)O)n(CC(=O)c3ccccc3)c2c1 | -1.55%
Cc1noc(C)c1NC(=O)Nc1ccc2c(c1)C(=O)N([C@@H](C)CO)C[C@H](C)[C@@H](CN(C)C(=O)C1CCCCC1)OCCCC[C@@H](C)O2 | 3.6%
Cc1ccc(C)c(NC(=O)c2ccc(OC(=O)c3ccco3)cc2)c1 | 5.84%
CC1CCCN(CC(=O)Nc2cc(Cl)ccc2Oc2ccccc2)C1 (configuration not stated) | 0.159%
COc1ccc(NC(=O)N(C)C[C@@H]2OCCCC[C@H](C)Oc3ccc(NS(=O)(=O)c4cn(C)cn4)cc3C(=O)N([C@@H](C)CO)C[C@@H]2C)cc1 | 1.74%
O=C(CN1CCCSc2ccccc21)N1CCN(S(=O)(=O)c2ccccc2)CC1 | 3.15%
CSc1ccccc1NC(=O)c1cnc2sc(C)cn2c1=O | 68.8% (active)
C[C@H]1CCCCO[C@@H](CN(C)Cc2ccc3c(c2)OCO3)[C@@H](C)CN([C@@H](C)CO)C(=O)c2cc(NS(=O)(=O)c3ccc(F)cc3)ccc2O1 | 3.56%
C[C@H]1CCCCO[C@H](CN(C)C(=O)Nc2ccccc2)[C@@H](C)CN([C@@H](C)CO)C(=O)c2cc(NC(=O)CCC(F)(F)F)ccc2O1 | -7.05%
COc1ccc(C(=O)COC(=O)CN2C(=O)C3CC=CCC3C2=O)c(OC)c1 (configuration not stated) | -4.47%
CC(=O)Nc1cccc(-c2cc(NC(C)=O)c3ncc(-c4ccccc4)n3c2)c1 | -27.3%
CCCOC(=O)c1[nH]c2c(c1C)C(=O)CC(c1cccs1)C2 (configuration not stated) | -12.1%
CCCNC(=O)C[C@H]1CC[C@H]2[C@@H](COc3ccc(NC(=O)Nc4c(C)noc4C)cc3C(=O)N2C)O1 | -1.98%
Cc1cccc(NC(=S)NC(=O)c2ccc(Br)o2)c1 | 52.3% (active)
COc1ccc(-c2nnc(NC(=O)CS(=O)(=O)c3ccc(Cl)cc3)o2)c(OC)c1 | -8.93%
O=C(O)C1CC=CCC1C(=O)NCCc1ccccc1 (configuration not stated) | -11%
COc1ccc(-c2nnc(SCc3cccnc3)o2)cc1 | 52.4% (active)
Cc1ccccc1OCC(=O)Nc1ccc2c(c1)ncn2C | 68.1% (active)
c1ccc(-c2ccc(OCCN3CCOCC3)cc2)cc1 | 50.5% (active)
CCCNC(=O)[C@@H]1[C@@H](CO)[C@@H]2Cn3c(cccc3=O)[C@H]1N2C(=O)C1CCC1 | 3.3%
COc1cccc(-c2cnc3c(c2)C(=O)N([C@H](C)CO)C[C@H](C)[C@H](CN(C)C(=O)NC(C)C)O3)c1 | -3.06%
CCC(=O)N(C)C[C@H]1Oc2cc(C#CC3CC3)ccc2S(=O)(=O)N([C@@H](C)CO)C[C@@H]1C | -1.51%
CCCNC(=O)N1[C@H](CNC(=O)c2cccc(F)c2)[C@H](c2ccccc2)[C@@H]1CO | 3.53%

SMILES | reporter increase
O=C(C[C@H]1CC[C@@H](NC(=O)Nc2ccc(C(F)(F)F)cc2)[C@H](CO)O1)NCc1cc(F)cc(F)c1 | 2.19%
c1ccc(-c2cc(-c3ccccc3)[nH]n2)cc1 | 42.5% (active)
Cc1noc(C)c1S(=O)(=O)N(C)C[C@H]1Oc2ccc(NC(=O)Cc3ccccc3)cc2CC(=O)N([C@@H](C)CO)C[C@H]1C | 6.49%
CS(=O)(=O)Nc1ccc2c(c1)[C@H]1C[C@H](CC(=O)NCc3ccc(Oc4ccccc4)cc3)O[C@H](CO)[C@H]1O2 | 7.43%
CCOC(=O)c1ccc(NC(=O)Cc2cccs2)cc1 | 49.7% (active)
C[C@@H]1CCCCO[C@H](CN(C)C(=O)CCC(F)(F)F)[C@H](C)CN([C@@H](C)CO)C(=O)c2cc(NC(=O)CCCCCC(=O)Nc3ccccc3N)ccc2O1 | 1.1%
C[C@H]1CN([C@@H](C)CO)C(=O)c2cc(N(C)C)ccc2O[C@@H]1CN(C)C(=O)Nc1ccc2c(c1)OCO2 | 0.253%
COCCNC(=O)COc1ccccc1C | 0.533%
Cc1cccc(C(=O)Nc2ccc(C(=O)N/N=C/c3cccc(C)n3)cc2)c1 | 14.2%
CC(=O)c1ccc(Nc2nc(C(N)c3ccccc3)cs2)cc1 (configuration not stated) | 20.6%
O=C(CN1CCOCC1)Nc1cccc([N+](=O)[O-])c1 | -2.52%
CC(=O)NC(c1ccccc1)c1nc(-c2cccc(C(C)C)c2)cs1 (configuration not stated) | -2.45%
Cc1nn(-c2ccc([N+](=O)[O-])cc2)c(N)c1-c1ccccc1 | 49.1% (active)
COc1ccc(/C=N/Nc2nc3ccccc3c(=O)[nH]2)cc1 | 45.1% (active)
CCCNC(=O)C[C@@H]1CC[C@H]2[C@H](COc3ccc(NS(=O)(=O)c4ccccc4C)cc3C(=O)N2C)O1 | 0.502%
C[C@H](CO)N1C[C@H](C)[C@@H](CN(C)Cc2ccccc2C(F)(F)F)OCc2cn(nn2)CCCC1=O | -1.8%
CC(C)CC#Cc1cnc2c(c1)C(=O)N([C@@H](C)CO)C[C@H](C)[C@@H](CN(C)Cc1ccccc1C(=O)O)O2 | -9.83%
C[C@H](CO)N1C[C@H](C)[C@H](CN(C)Cc2ccncc2)Oc2ccc(NC(=O)C3CCCCC3)cc2CC1=O | 4.88%
Cc1cc(NC(=O)COc2ccc(Cl)cc2Cl)n(CCC#N)n1 | 97.9% (active)
CC(=O)c1ccc(N2Cc3ccccc3C2)cc1 | 23.9%
COC(=O)c1cnc(Nc2cc(C)ccc2OC)c2ccccc12 | -2.74%
CCCNC(=O)N[C@H]1C=C[C@@H](CC(=O)NC2CCCCC2)O[C@H]1CO | 0.216%
COc1cc(C(=O)NCC2(c3ccccc3)CCCC2)ccc1OC(C)C | -10.2%
COc1ccc([C@H]2CC(=O)C=C(c3ccc(C)cc3)C2)cc1 | 8.3%
CCc1c(C)nc2cc(C)[nH]n2c1=O | -4.73%
Cc1ccc(S(=O)(=O)/N=C(/Nc2ccc3[nH]c(=O)[nH]c3c2)c2ccccc2)cc1 | 3.61%

SMILES | reporter increase
CCSc1nsc(NC(=O)Nc2cccc(C(C)=O)c2)n1 | 7.31%
COc1ccccc1Cc1nc(-c2ccc(C)cc2)no1 | 46.3% (active)
COc1ccc(C2=NN(C(=O)CSc3nc(=O)n4ccc(C)cc4n3)C(c3ccc(C)cc3)C2)cc1 (configuration not stated) | 9.03%
COCC(=O)N1C[C@@H]2[C@H](c3ccccc31)[C@@H](CO)N2C(=O)C1CC1 | -6.95%
O=C(Nc1cccc(F)c1)NC1CCCCCCC1 | 59.1% (active)
CCOc1c2ccc(C(=O)NCc3ccc4c(c3)OCO4)cc2nn1C | -7.4%
COc1ccccc1-c1cn(CC[C@H]2CC[C@H](NC(=O)Cc3ccccn3)[C@H](CO)O2)nn1 | 0.363%
Brc1ccccc1/C=N/Nc1nc2ccccc2o1 | 66.2% (active)
COC(=O)CNC(=O)c1ccccc1[N+](=O)[O-] | -1.18%
O=C(Cc1ccccn1)c1ccc(O)cc1O | 7.66%
CCCn1c(C)cc(/C=C(\C#N)C(=O)OCC(=O)Nc2cc(OC)c(OC)c(OC)c2)c1C | 61.6% (active)
COc1cc(C=O)c(Br)cc1OCC(=O)NCc1ccccc1 | 0.717%
O=C(C[C@@H]1CC[C@H]2[C@@H](COC[C@@H](O)CN2CC2CC2)O1)NCc1ccc(Cl)cc1 | -7.82%
C[C@@H]1CN([C@@H](C)CO)S(=O)(=O)c2ccc(C#C[C@@H](C)O)cc2O[C@@H]1CN(C)C(=O)Cc1ccccn1 | 1.02%
C[C@H](CO)N1C[C@H](C)[C@@H](CN(C)S(=O)(=O)c2ccc(Cl)cc2)Oc2ccc(NS(C)(=O)=O)cc2CC1=O | -2.32%
CCCNC(=O)Nc1ccc2c(c1)OC[C@@H](C)N(CC1CCCC1)C[C@@H](C)[C@H](OC)CN(C)C2=O | 6.43%
O=C(Cc1c(F)cccc1Cl)N1CCN(C(=O)c2ccco2)CC1 | 3.68%
CO[C@H]1CN(C)C(=O)c2cc(NS(C)(=O)=O)ccc2OC[C@@H](C)N(C)C[C@@H]1C | 0.827%
COCC#Cc1cnc2c(c1)C(=O)N([C@H](C)CO)C[C@H](C)[C@H](CN(C)C(=O)Nc1cc(F)ccc1F)O2 | -0.321%
CC(OC(=O)c1c(F)cccc1F)C(=O)NCCC1=CCCCC1 (configuration not stated) | -1.99%
O=C(NCCN1CCCC1)[C@@H]1N[C@@H]2c3ccc(-c4ccccc4)c(=O)n3C[C@@H]2[C@H]1CO | -5.2%
COc1ccc2c(CC(=O)Nc3nnc(C4CC4)s3)coc2c1 | 4.79%
CO[C@@H]1CC[C@@H]2CCOc3ccc(C#N)cc3C(=O)N(C)C[C@H](c3ccccc3)CC(=O)N(C)C[C@H]1O2 | -4.55%
CC(C)NC(=O)Nc1ccc2c(c1)C(=O)N([C@@H](C)CO)C[C@@H](C)[C@@H](CN(C)S(=O)(=O)c1ccc(F)cc1)OCCCC[C@H](C)O2 | -2.87%
COc1ccc(-n2nc(C(=O)NCC(=O)N3CCC(C(N)=O)CC3)c3ccccc3c2=O)cc1OC | -4.41%
